The whole screen tested about 370,000 compounds, of which about 4,800 (1.3%) were called active. Many of the other results were omitted from the sample, so actives are more common in it than they were. A number with no mark means an inactive call.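 The calls were made as follows: active = inhibition above about 21% made by adding two undisclosed values (limit read from the data); inactive = the rest.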

In the assay the target is Protein arginine N-methyltransferase 1 (Homo sapiens) (UniProt Q99873). Description: PRMT1 methyltransferase inhibitors, primary screen, biochemical, fluorescence polarization (AID 652257). Conditions: recombinant PRMT1, activity-based probe fluorescence polarization; at 2.79 µM; hits give high values.
Chain of Protein arginine N-methyltransferase 1 (Homo sapiens) (Q99873 whole entry, looked up): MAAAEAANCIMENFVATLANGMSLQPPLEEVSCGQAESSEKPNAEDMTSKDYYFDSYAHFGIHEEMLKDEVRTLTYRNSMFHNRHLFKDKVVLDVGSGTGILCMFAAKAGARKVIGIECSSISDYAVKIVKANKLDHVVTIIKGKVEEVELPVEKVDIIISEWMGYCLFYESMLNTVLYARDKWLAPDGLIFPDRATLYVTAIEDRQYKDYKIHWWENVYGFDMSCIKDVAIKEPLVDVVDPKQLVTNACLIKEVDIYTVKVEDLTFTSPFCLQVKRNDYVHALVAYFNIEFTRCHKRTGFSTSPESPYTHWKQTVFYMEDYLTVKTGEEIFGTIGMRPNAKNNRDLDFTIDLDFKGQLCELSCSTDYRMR
As to `Cc1cccc(NC(=O)CSc2nc3c(c(=O)[nH]2)CCCC3)c1C`, the inhibition is -0.58%. The value for `CCOC(=O)c1ccc(N2C(=O)CC(N3CCC(C(=O)OCC)CC3)C2=O)cc1` (centres undefined) was 53.2% (active); that for `COc1cc(NC(=O)C2=CC(c3ccco3)=NS(=O)(=O)N2C)cc(OC)c1OC` was 1.92%.

With `CCCCN1CC(CO)Oc2cccc(F)c2S1(=O)=O` (centres undefined), the inhibition was -3.97%. With `CCOC(=O)[C@@]12CCC3=C1N(CCC3)C(=O)[C@H](CC(=O)N1CCN(C(=O)c3ccco3)CC1)C2` the figure was -2.33%; with `CN(C)S(=O)(=O)c1ccc(N/C=C(\[N+](=O)[O-])S(=O)(=O)c2ccccc2)cc1`, 1.43%; with `Cc1ccc(OS(=O)(=O)c2ccc(-c3csc(C)n3)s2)c(C)c1`, 27.8% (active). As to `O=C(CN1CCN(c2cccc(Cl)c2)CC1)Nc1ccc(S(=O)(=O)N2CCOCC2)cc1`, the inhibition was 1.21%. For `NC(=O)c1sc2nc3c(c(-c4ccccc4)c2c1N)CCC3`, the inhibition was 21.5% (active). With `c1coc(CCNc2ncnc3ccc(-c4ccc5c(c4)OCO5)cc23)c1` the figure was 15%; with `COc1ccc(OC)c(C(O)c2nc3ccccc3n2C)c1` (centres undefined), 5.63%. The value for `NC(=O)NC(=O)CSc1nc2cc([N+](=O)[O-])ccc2n1-c1cccc(C(F)(F)F)c1` was -3.17%; that for `O=C(c1ccncc1)N1CC[C@H]2[C@H](CCCN2Cc2ccc(F)cc2)C1` was 0.01%.

With `CN(CCOc1ccccc1)Cc1nc2cc(Cl)ccc2c(=O)[nH]1`, the inhibition was 2.3%. The value for `Cc1ccccc1NC(=O)Cn1nnc(-c2ccccc2F)n1` was -2.95%. The value for `Cc1cccc(NC(=O)c2cc3c(C)nn(-c4ccccc4)c3s2)c1` was -4.86%; that for `CN1C2CCC1CC(NC(=O)c1ccc([N+](=O)[O-])cc1)C2` (centres undefined) was -4.9%; that for `Cc1cc2nc3c(=O)n(Cc4ccccc4)c(=O)[nH]c3nc2cc1N` was 142% (active). With `FC(F)(F)c1nc2ccccc2nc1N/N=C/c1ccc(Cl)cc1` the figure was 66.9% (active); with `COc1ccc(C(C#N)Nc2ccccc2C)cc1` (centres undefined), 1.86%; with `O=C(C1CCCN1S(=O)(=O)c1ccccc1)N1CCc2ccccc2C1` (centres undefined), -6.97%.

Consider `COc1cccc(N2C(=O)CC(N3CCN(S(=O)(=O)c4ccccc4)CC3)C2=O)c1` (centres undefined), for which the inhibition was 4.31%. With `CCC(CO)Nc1cccc2c1S(=O)(=O)N(Cc1cn(Cc3ccccc3C(F)(F)F)nn1)Cc1ccccc1O2` (centres undefined) the figure was 0.43%. The value for `CNC(=S)NNC(=O)c1oc2nc(-c3ccccc3)cc(-c3ccco3)c2c1N` was 21.9% (active); that for `CCN(CC)C(=O)C(C)N1c2cccc3cccc(c23)S1(=O)=O` (centres undefined) was -0.89%. The value for `CCC(C(=O)NCc1cccnc1)n1nc(C)c2sc3ccccc3c2c1=O` (centres undefined) was 3.72%; that for `COc1cc2c(cc1OC)C(Cc1cc(OC)c(OC)cc1[N+](=O)[O-])=NCC2` was 8.89%.

For `O=C(CN1CCN(c2ccc(O)cc2)CC1)Nc1ccc(-c2ccccc2)cc1`, the inhibition was 21.2% (active). The value for `Nc1nc(NC(=O)/C=C/c2ccc(F)cc2)nn1-c1ccccc1` was -3.14%; that for `O=C(CN1CCN(c2ccccc2O)CC1)NC(=O)NCc1ccccc1` was -0.8%. With `O=C1OC(NC(=O)c2ccccc2)C(N2CCOCC2)=C1Cl` (centres undefined) the figure was 0.25%; with `CN(C)S(=O)(=O)c1ccc(NC(=O)COC(=O)c2n[nH]c3ccccc23)cc1`, -3.56%; with `FC(F)(F)c1cccc(Cn2ccc3ccc(-c4ccc5ccn(Cc6ccccc6)c5c4)cc32)c1`, -0.46%. The value for `N#CCOc1ccc(C2=NO[C@@H]3[C@@H]4C[C@@H]([C@H]5C(=O)N(c6ccc7c(c6)OCO7)C(=O)[C@@H]45)[C@H]23)cc1` was -0.79%; that for `O=C(CN1C(=O)S/C(=C\c2ccccc2F)C1=O)NCCCn1ccnc1` was 29.4% (active); that for `CCOc1ccc(C(=O)CCC(=O)NC2=NCCS2)cc1` was 0.3%.

For the compound `CC1CCN(C(=S)c2cccc(O)c2)CC1`, the inhibition is 3%. On to `Cn1c(=O)c2cn(-c3cccc4ccccc34)cc2n(C)c1=O`, for which the inhibition was -1.91%. With `CC1CN(Cc2ccco2)C(=S)N(c2ccccc2)C1=O` (centres undefined), the inhibition was 6.21%. The value for `CCn1c(SCC(C)=O)nc2sc3c(c2c1=O)CCCC3` was -4.09%. Turning to `COc1ccc(C(=O)NC(=O)CSc2nnc(-c3ccco3)n2-c2ccccc2)cc1`, the inhibition was 4.1%. Take `COc1ccc(NC(=O)c2ccc(C#CC(C)(C)O)cc2)cc1`: the inhibition was 25.5% (active).

For the compound `Cn1c(SCC(=O)N2CCCc3ccccc32)nc2ccccc2c1=O`, the inhibition is 0.04%. With `CN(c1ccccc1)S(=O)(=O)c1ccc(C(=O)NCc2cccnc2)cc1` the figure was -4.64%. With `O=C(CSc1nnc(COc2ccccc2)n1-c1ccc(Cl)cc1)Nc1ccc2c(c1)OCO2` the figure was 0.01%; with `CC(=O)c1ccc(N2CCN(CC(=O)Nc3ccccc3N3CCOCC3)CC2)cc1`, -1.3%. The value for `O=C(c1ccc(Cl)s1)N(Cc1nnc(-c2ccccc2Cl)o1)C1CC1` was 1.28%. In the case of `C=C1c2c(Cl)ccc(O)c2C(O)=C2C(=O)[C@]3(O)C(O)=C(C(N)=O)C(=O)[C@@H](N(C)C)[C@@H]3[C@@H](O)C12` (some centres undefined), the inhibition was 44.5% (active).

Consider `COCC(=O)N[C@@H]1C[C@@H]2O[C@@H](CO)CC[C@@H]2O[C@@H]1CCc1ccc(-c2ccccc2)cc1`, for which the inhibition is 0.28%. The value for `CN(C)S(=O)(=O)c1cccc(C(=O)N/N=C\c2ccco2)c1` was -2.34%; that for `COc1ccc(-c2cc3c(c4c2ccn4C)C2CCC3C2)cn1` (centres undefined) was 32.2% (active); that for `CCOc1ccccc1N1C(=O)CC(Sc2nccc(C)n2)C1=O` (centres undefined) was 14.4%. With `COc1ccccc1OCCC(=O)OCC(=O)NCc1ccccc1` the figure was 0.43%; with `COC(=O)c1ccc(CNC(=O)Cn2cc(C)c(=O)[nH]c2=O)cc1`, 3.88%.

One may read the inhibition as the change of the read-out against control, counted positive when it falls.

These data come from PubChem BioAssay AID652257 (The Scripps Research Institute Molecular Screening Center, 2013).
